40 molecules from PubChem BioAssay (Tox21) can be followed below.

Calls of active or inactive are those of the source. Entries that show only a call come without a potency. Calls follow the shape of the full dose curve.

The target in the test is Muscarinic acetylcholine receptor M1 (Homo sapiens) (UniProt P11229). In words: Cholinergic receptor muscarinic 1 (CHRM1) small molecule agonists, cell-based qHTS assay (AID 1963589). Also: nearly all actives have a fitted effect of over 35% in size. The following applies: CHRM1-CHO cells, agonist mode, calcium flux fluorescence; series mostly up to 76.8 µM. The text has this: National Center for Advancing Translational Sciences [NCATS]
Sequence of Muscarinic acetylcholine receptor M1 (Homo sapiens) (P11229 whole entry, looked up): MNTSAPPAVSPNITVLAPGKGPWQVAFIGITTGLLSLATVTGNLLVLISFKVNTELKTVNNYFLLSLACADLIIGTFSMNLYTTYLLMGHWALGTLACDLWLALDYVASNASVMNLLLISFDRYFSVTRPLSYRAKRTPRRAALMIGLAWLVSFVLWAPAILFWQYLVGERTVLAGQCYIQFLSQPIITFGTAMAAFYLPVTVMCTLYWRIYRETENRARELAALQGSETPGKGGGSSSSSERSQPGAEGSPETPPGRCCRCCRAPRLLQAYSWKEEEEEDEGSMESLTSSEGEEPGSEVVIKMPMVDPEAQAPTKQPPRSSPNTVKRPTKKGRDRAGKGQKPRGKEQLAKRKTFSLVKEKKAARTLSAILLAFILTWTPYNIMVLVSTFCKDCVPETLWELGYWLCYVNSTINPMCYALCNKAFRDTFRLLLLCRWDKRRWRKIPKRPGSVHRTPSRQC
Division of Preclinical Innovation [DPI]
U.S. Environmental Protection Agency [EPA]
National Institutes of Environmental Health Sciences [NIEHS]
National Toxicology Program [NTP]
U.S. Food and Drug Administration [FDA]
The CHRM1 is a muscarinic receptor. This receptor plays a crucial role in learning and memory processes and has long been identified as a promising therapeutic target for the improvement of cognitive decline in Alzheimer's disease (AD). The CHRM1-CHO cell line stably expressing human muscarinic acetylcholine receptor M1 (CHRM1) can be used for screening agonists and antagonists of interactions between CHRM1 and its ligands. The CHRM1-CHO Calcium Flux Assay is a homogeneous fluorescence-based assay for detecting the intracellular calcium level using FDSS kinetic plate reader system.
CHRM1-CHO cells were dispensed at 1000 cells/3uL/well in 1536-well black-clear bottom plates using a Multidrop Dispenser. After the assay plates were incubated at a 37 C/5% CO2 incubator for 18 h, 3 uL of Dye Loading Buffer was transferred to the assay plate by a Flying Reagent Dispenser. The assay plates were incubated at 37 C for 1h. For agonist mode, 23 nL of compounds dissolved in DMSO, positive controls or DMSO only was transferred to the assay plate by a pin tool. […] Each test compound was measured at 15 concentrations in three independent runs.
Consider `CCC(=O)c1ccc2c(c1)N(CCCN(C)C)c1ccccc1S2`, for which the Potency result was “inactive”.
Still for that read-out and setting: to `Nc1nc2ccccc2n1Cc1ccc(F)cc1` belongs “inactive”.
As for `CCCCc1cc2ccccc2c(OCCN(C)C)n1`, the Potency result is “inactive”.
For the molecule `CCN(CC)CC`, the Potency result is “inactive”.
Regarding `CC(CCO)CCCC(C)(C)O` (stereo not given), the Potency result was “inactive”.
Take `C=C[Si]1(C)O[Si](C)(C=C)O[Si](C)(C=C)O[Si](C)(C=C)O1` (stereo not given): the Potency entry is “inactive”.
Turning to `COc1ccc2c(c1)c1c3n2CCN(C)C3=NCC1`, the Potency result is “inactive”.
Same read-out and setting: the result for `Cc1cc([N+](=O)[O-])ccc1N` reads “inactive”; that for `Cc1cc(Cl)c(C)cc1Cl`, “inactive”; that for `Clc1cccc(C(c2ccc3nc[nH]c3c2)n2ccnc2)c1` (stereo not given), “inactive”.
On to `C#Cc1cccc(Nc2ncnc3cc(OCCOC)c(OCCOC)cc23)c1`, for which the Potency entry is “inactive”.
The same measure, in the same setting: the result for `C=CCc1cc(S(=O)(=O)c2ccc(O)c(CC=C)c2)ccc1O` reads “inactive”; that for `C=CCOC(=O)c1ccc(C(=O)OCC=C)c(C(=O)OCC=C)c1`, “inactive”; that for `CN1C(C)(C)CC(O)CC1(C)C`, “inactive”.
On the same count and under the same terms, to `CCCCOC(=O)CO` belongs “inactive”; to `O=S(=O)(O)c1ccc(Nc2nc(Nc3ccc(/C=C/c4ccc(Nc5nc(Nc6ccc(S(=O)(=O)O)cc6)nc(N(CCO)CCO)n5)cc4S(=O)(=O)O)c(S(=O)(=O)O)c3)nc(N(CCO)CCO)n2)cc1`, “inactive”.
As for `COC(=O)c1cc(Cl)ccc1[N+](=O)[O-]`, the Potency result was “inactive”.
On the same count and under the same terms, the result for `CC(C)CCCCCCOC(=O)C1CCCCC1C(=O)OCCCCCCC(C)C` (stereo not given) reads “inactive”; that for `CC(=O)C(=O)CC(C)C`, “inactive”.
For the molecule `CCc1ccc(C(c2ccc(CC)cc2)C(Cl)Cl)cc1`, the Potency entry is “inactive”.
Turning to `Cc1cccc(Nc2ccccc2)c1`, the Potency result is “inactive”.
For `CCCCO`, the Potency result was “inactive”.
For the molecule `Oc1cccc(Nc2ccccc2)c1`, the Potency entry was “inactive”.
On the same count and under the same terms, the result for `C=C(C)C(=O)OCc1ccccc1` reads “inactive”; that for `CC(C)O.CC(C)O.CCOC(=O)/C=C(\C)O.CCOC(=O)/C=C(\C)O.[Ti]`, “inactive”.
Same read-out and setting: to `Nc1ccccn1` belongs “inactive”; to `CC1(C)C(=O)N(Br)C(=O)N1Br`, “inactive”; to `O=C1CC[C@@H](C(=O)O)N1`, “inactive”.
Turning to `Cc1ccc(Cl)cc1N`, the Potency result is “inactive”.
As to `O=c1cc(-c2ccc(O)cc2)oc2cc(O)cc(O)c12`, the Potency result is “inactive”.
As for `O=C(NO)C1(NS(=O)(=O)c2ccc(Oc3ccc(F)cc3)cc2)CCOCC1`, the Potency entry was “inactive”.
On to `Clc1ccc(C(Cn2ccnc2)OCc2ccc(Sc3ccccc3)cc2)c(Cl)c1` (stereo not given), for which the Potency result was “inactive”.
Turning to `C[C@H]1COc2c(C3(N)CC3)c(F)cc3c(=O)c(C(=O)O)cn1c23`, the Potency entry is “inactive”.
`COc1ccc(C(=O)/C(Br)=C\C(=O)O)cc1`: the Potency result is “inactive”.
The same measure, in the same setting: to `CCCCc1ccc2nc(NC(=O)OC)[nH]c2c1` belongs “inactive”.
For `O=C(O)O`, the activation was -0.0976% [at 6.97 µM] (inactive).
`CCCCOC(=O)CC#N`: the Potency entry is “inactive”.
Turning to `Fc1ccccc1`, the Potency entry is “inactive”.
As for `O=C(O)c1ccccc1C(=O)OCc1ccccc1`, the Potency result was “inactive”.
Regarding `O=C(O)CN(CCOCCOCCN(CC(=O)O)CC(=O)O)CC(=O)O`, the activation is -0.0666% [at 0.29 µM] (inactive).
